Data published in PubChem BioAssay (Tox21).
Results filed as inconclusive are left out. Where a call stands in place of a potency, no number is given. Unmarked numbers belong to inactive results. Calls of active or inactive are those of the source. Unless noted, calls follow the shape of the dose curve; as a rule, active = well fitted curve in the direction sought with a large enough effect in the repeat runs; inconclusive = weak or mixed curves; inactive = no such curve, though single readings can be large; an effect the other way counts as inactive or inconclusive.

How the values were obtained:
[1] = qHTS assay to identify small molecule agonists of the vitamin D receptor (VDR) signaling pathway - cell viability counter screen (AID 743224); settings: VDR-bla HEK293T viability, CellTiter-Glo luminescence, 16 h; series mostly up to 62.6 µM; also: nearly all actives have a fitted effect of over 50% in size
Procedure, shortened: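 Compounds were pin-transferred onto VDR-bla cells plated 4 h earlier; following 16 h incubation at 37C, cell viability was quantified by CellTiter-Glo luminescence after 30 min at room temperature.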

[2] = qHTS assay to identify small molecule antagonists of the vitamin D receptor (VDR) signaling pathway - cell viability counter screen (AID 743225); settings: VDR-bla HEK293T viability, CellTiter-Glo luminescence, 16 h; series mostly up to 61 µM; also: nearly all actives have a fitted effect of over 50% in size
Procedure, shortened: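 In this counter screen, VDR-bla HEK 293T cells receive test compound plus 3 nM final calcitriol for 16 h at 37C. Room-temperature steps of 2 h with the beta-lactamase substrate, then 30 min with CellTiter-Glo, precede the luminescence read.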

[3] = qHTS assay to identify small molecule agonists of the NFkB signaling pathway - cell viability counter screen (AID 1159515; calls by dose curve; also: nearly all actives have a fitted effect of over 55% in size); settings: NFkB-bla ME-180 viability, CellTiter-Glo luminescence, 5 h; series mostly up to 61 µM
Procedure, shortened: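 Parallel cytotoxicity counter screen in ME-180 cells carrying an NFkB-response-element beta-lactamase reporter, 2,000 cells/well. Compound exposure lasted 5 hr at 37 C, 5% CO2. Cell viability was quantified by CellTiter-Glo luminescence.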

[4] = qHTS assay to identify small molecule agonists of the endoplasmic reticulum stress response signaling pathway (AID 1159516; active = well fitted activation curve with a large enough effect in the signal ratio in the repeat runs, not every such curve was filed as active; the % refers to the signal ratio); settings: ESRE-bla HeLa, ER stress beta-lactamase reporter, 5 h; series mostly up to 61 µM
Procedure, shortened: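 Using a HeLa line with an ESRE-driven beta-lactamase gene, agonist activity was measured by FRET substrate fluorescence (460 and 530 nm emission) after cells were treated with compounds for 5 hr at 37 C and 5% CO2.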

[5] = qHTS assay to identify small molecule agonists of the endoplasmic reticulum stress response signaling pathway - cell viability counter screen (AID 1159517; calls by dose curve;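 also: HeLa cells carrying an ER stress response element beta-lactamase reporter; nearly all actives have a fitted effect of over 50% in size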); settings: ESRE-bla HeLa viability, CellTiter-Glo luminescence, 5 h; series mostly up to 61 µM
Procedure, shortened: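 Cpd-treated ESRE-bla HeLa (5 hr, 37 C) → LiveBLAzer 2 hr RT → CellTiter-Glo 30 min RT → luminescence.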

[6] = qHTS assay to identify small molecule antagonists of the retinoid-related orphan receptor gamma (ROR-gamma) signaling pathway - cell viability counter screen (AID 1159520); settings: Tet-on RORgamma CHO cells viability, ATP luminescence, 16 h; series mostly up to 92.4 µM; also: nearly all actives have a fitted effect of over 50% in size
Procedure, shortened: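 Tet-on ROR gamma CHO cells (1,000/well) were plated 4 hr, given compounds in DMSO for 2 hr at 37 C, then induced with 1 uM final doxycycline for 16 hr. Viability was read as ATP by CellTiter-Glo luminescence after 30 min.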

[7] = target: Nuclear receptor ROR-gamma (Homo sapiens) (UniProt P51449); test: qHTS assay to identify small molecule antagonists of the retinoid-related orphan receptor gamma (ROR-gamma) signaling pathway (AID 1159521); settings: Tet-on RORgamma CHO cells, RORE-luciferase, 16 h; series mostly up to 92.4 µM
Procedure, shortened: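 Screening format: cell-based luciferase reporter in CHO cells with doxycycline-inducible RORγ. Compound pre-exposure lasts 2 h, doxycycline is 1 uM final, induction runs 16 h at 37 C, and ONE-Glo luminescence is read.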

[8] = qHTS assay to identify small molecule agonists of the AP-1 signaling pathway - cell viability counter screen (AID 1159525; calls by dose curve; also: nearly all actives have a fitted effect of over 55% in size); settings: ME-180 AP-1-bla cells viability, ATP luminescence, 5 h; series mostly up to 76.8 µM
Procedure, shortened: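 Each titration point was normalised to DMSO and tetra n-octyl ammonium bromide controls. The read was Cell Titer Glo luminescence after 30 min at RT, following 5 h compound exposure of ME-180 AP-1-bla cells at 37 °C.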

[9] = qHTS assay to identify small molecule agonists of the AP-1 signaling pathway (AID 1159526; calls by dose curve); settings: ME-180 (cervical carcinoma) AP-1-bla reporter, beta-lactamase FRET ratio, 5 h; series mostly up to 76.8 µM
[10] = target: Retinoic acid receptor RXR-alpha (Homo sapiens) (UniProt P19793); test: qHTS assay to identify small molecule agonists of the RXR signaling pathway (AID 1159527; calls by dose curve; also: nearly all actives have a fitted effect of over 35% in size); settings: HEK293T RXRa-UAS-bla, beta-lactamase ratio, 16 h; series mostly up to 76.8 µM
Procedure, shortened: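 Fluorescence ratio readout (460 vs 530 nm) from GeneBLAzer RXR-alpha HEK 293T cells after 16 hr compound treatment; cells seeded 5 hr beforehand in low-serum, charcoal-stripped medium.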

[11] = qHTS assay to identify small molecule agonists of the RXR signaling pathway - cell viability counter screen (AID 1159529); settings: RXR-alpha-bla HEK293T viability, CellTiter-Glo, 16 h; series mostly up to 76.8 µM
Procedure, shortened: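 Viability read-out for the RXR-alpha agonist qHTS: luminescent CellTiter-Glo signal after 30 min at RT. HEK 293T bla reporter cells, 2% charcoal-stripped FBS, 16 hr compound incubation; tetraoctyl ammonium bromide as cytotoxic control.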

[12] = qHTS assay to identify small molecule antagonists of the retinoid acid receptor (RAR) signaling pathway - cell viability counter screen (AID 1159551); settings: C3RL4 cells viability, ATP luminescence (CellTiter-Glo), 6 h; series mostly up to 92.4 µM; also: nearly all actives have a fitted effect of over 35% in size
Procedure, shortened: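 ATP-based viability, C3RL4 cells, 6 h at 37 C with 1 uM final retinol co-added after compound; luminescence read 30 min post CellTiter-Glo, RT.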

[13] = qHTS assay to identify small molecule antagonists of the retinoic acid receptor (RAR) signaling pathway (AID 1159552; also: nearly all actives have a fitted effect of over 50% in size); settings: C3RL4 RARE luciferase reporter, retinol-stimulated, 6 h; series mostly up to 92.4 µM
Procedure, shortened: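 Using a RARE-driven luciferase construct in C3RL4 cells, retinol at 1 uM final provided the agonist stimulus while compounds were co-applied. After 6 hours at 37 C, luminescence was recorded to flag inhibitors of retinol signaling.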

[14] = qHTS assay to identify small molecule agonists of the retinoic acid receptor (RAR) signaling pathway (AID 1159553); settings: C3RL4 RARE luciferase reporter, agonist, 6 h; series mostly up to 73.3 µM; also: potency is read from the fitted curve at half-maximal effect
Procedure, shortened: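 Quantitative high-throughput format: the Tox21 10K library was tested on C3RL4 RARE-luciferase cells for 6 hr at 37 C and 5% CO2, with luminescence measured after a 30 min room-temperature reagent step.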

[15] = qHTS assay to identify small molecule antagonists of the estrogen related receptor (ERR) signaling pathway - cell viability counter screen (AID 1224818); settings: ERR reporter cell line viability counter screen; series mostly up to 46.1 µM;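 also: viability measured after 17.5 h of compound exposure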
Procedure, shortened: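 Quantitative high-throughput viability counter screen in ERR cells. Compounds (DMSO) incubated 17.5 h at 37 C; read-out was CellTiter-Fluor fluorescence.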

[16] = qHTS assay to identify small molecule antagonists of the estrogen related receptor signaling pathway with the pleiotropic PPARgamma coactivator (PGC) cell viability counter screen (AID 1224822); settings: ERR/PGC reporter cell line viability counter screen; series mostly up to 46.1 µM
Procedure, shortened: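 Cytotoxicity in the PGC/ERR cell line is assessed with CellTiter-Fluor, read as fluorescence intensity 30 min after reagent addition, following 17.5 h compound treatment at 37 C.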

[17] = qHTS assay to identify small molecule antagonists of the estrogen related receptor (ERR) signaling pathway (AID 1224819; also: nearly all actives have a fitted effect of over 50% in size); settings: ERR reporter cell line, luciferase inhibition; series mostly up to 46.1 µM
Procedure, shortened: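 ERR reporter cell line (NTP) plated at 2,000 cells/well, settled 6 h at 37C/5% CO2, then exposed to LOPAC compounds for 18 h at 37C. One-Glo luciferase luminescence read after 30 min at room temperature.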

[18] = qHTS assay to identify small molecule agonists of the estrogen related receptor (ERR) signaling pathway (AID 1224820); settings: ERR reporter cell line, luciferase agonist mode; series mostly up to 46.1 µM
Procedure, shortened: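 After 6 h plating (2,000 cells/well) and 18 h compound treatment at 37 C, ERR cells were lysed with One-Glo and luminescence read after 30 min at room temperature.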

[19] = test system: estrogen-related receptor alpha (ERRalpha) with PGC-1alpha coactivator, human; test: qHTS assay to identify small molecule antagonists of the estrogen related receptor signaling pathway with the pleiotropic PPARgamma coactivator (PGC) (AID 1224821; calls by dose curve); settings: ERR/PGC reporter cell line, luciferase, antagonist mode; series mostly up to 46.1 µM
Procedure, shortened: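 Luminescence from One-Glo luciferase reagent (30 min, room temperature) measured after 18 h compound treatment at 37 °C. Cells carry the PGC/ERR reporter and were seeded 6 h prior to dosing.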

[20] = qHTS assay to identify small molecule agonists of the estrogen related receptor signaling pathway with the pleiotropic PPARgamma coactivator (PGC) (AID 1224823); settings: ERR/PGC reporter cell line, luciferase agonist mode; series mostly up to 46.1 µM
Procedure, shortened: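 Luminescence from One-Glo reagent (30 min, room temperature) was read after 18 h compound treatment at 37 C of PGC/ERR cells plated 6 h beforehand; compounds delivered in DMSO by pin tool.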

Sequence of Retinoic acid receptor RXR-alpha (Homo sapiens) (P19793 whole entry, looked up): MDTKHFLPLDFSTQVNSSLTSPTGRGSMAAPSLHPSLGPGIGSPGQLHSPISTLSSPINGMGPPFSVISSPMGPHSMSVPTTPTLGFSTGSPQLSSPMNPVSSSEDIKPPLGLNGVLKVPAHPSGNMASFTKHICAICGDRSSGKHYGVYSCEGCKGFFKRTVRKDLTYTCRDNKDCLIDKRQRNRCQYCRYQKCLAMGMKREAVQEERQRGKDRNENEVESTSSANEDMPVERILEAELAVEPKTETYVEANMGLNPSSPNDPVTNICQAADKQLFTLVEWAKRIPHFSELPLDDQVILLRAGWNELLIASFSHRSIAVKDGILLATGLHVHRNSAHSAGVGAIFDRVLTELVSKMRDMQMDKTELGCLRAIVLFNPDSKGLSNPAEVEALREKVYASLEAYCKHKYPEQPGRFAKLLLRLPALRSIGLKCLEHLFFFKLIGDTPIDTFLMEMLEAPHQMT

SMILES | outcome [1] | outcome [2] | outcome [3] | outcome [4] | outcome [5] | outcome [6] | Potency [7] | outcome [8] | outcome [9] | Potency [10] | Potency [11] | outcome [12] | Potency [13] | Potency [14] | outcome [15] | outcome [16] | outcome [17] | outcome [18] | outcome [19] | outcome [20]
CCC(C)(CN(C)C)OC(=O)c1ccccc1 (configuration not stated) | inactive | inactive | inactive | inactive | inactive | inactive | inactive | inactive | inactive | inactive | inactive | inactive | inactive | inactive | – | – | – | – | – | –
CCC1C(=O)OCC1Cc1cncn1C (configuration not stated) | inactive | inactive | inactive | inactive | inactive | inactive | inactive | inactive | inactive | inactive | inactive | inactive | inactive | inactive | – | – | – | – | – | –
C1CCC2=NCCCN2CC1 | – | – | inactive | inactive | inactive | inactive | inactive | inactive | inactive | inactive | inactive | inactive | – | – | – | – | – | – | – | –
C=C[Si](OC(C)=O)(OC(C)=O)OC(C)=O | – | inactive | inactive | inactive | inactive | inactive | inactive | inactive | inactive | inactive | inactive | inactive | inactive | – | – | – | – | – | – | –
O=C(O)c1cc(C(=O)O)cc(C(=O)O)c1 | inactive | inactive | inactive | inactive | inactive | inactive | inactive | inactive | inactive | inactive | inactive | inactive | – | inactive | – | – | – | – | – | –
CC12CCC(C(=O)C1=O)C2(C)C (configuration not stated) | inactive | inactive | inactive | inactive | inactive | inactive | inactive | inactive | inactive | inactive | inactive | inactive | inactive | inactive | – | – | – | – | – | –
O=C(c1ccccc1O)c1ccccc1O | inactive | inactive | inactive | inactive | inactive | inactive | inactive | inactive | inactive | inactive | inactive | inactive | inactive | inactive | – | – | – | – | – | –
C=C(C)C(=O)OCC1CCCO1 (configuration not stated) | inactive | inactive | inactive | inactive | inactive | inactive | inactive | inactive | inactive | inactive | inactive | inactive | inactive | – | – | – | – | – | – | –
CC(C)COC(=O)c1ccc(N)cc1 | inactive | inactive | inactive | inactive | inactive | inactive | inactive | inactive | inactive | inactive | inactive | inactive | inactive | 18.8 µM (active) | – | – | – | – | – | –
CCCCCCCC1CCCC1=O (configuration not stated) | inactive | inactive | inactive | inactive | inactive | inactive | inactive | inactive | inactive | inactive | inactive | inactive | inactive | – | – | – | – | – | – | –
C[N+](C)(C)CCCCCCCCCC[N+](C)(C)C | inactive | inactive | inactive | inactive | inactive | inactive | inactive | inactive | inactive | inactive | inactive | inactive | – | inactive | inactive | inactive | – | – | – | –
CC(N)C12CC3CC(CC(C3)C1)C2 (configuration not stated) | inactive | inactive | inactive | inactive | inactive | inactive | inactive | inactive | inactive | inactive | inactive | inactive | inactive | inactive | – | – | – | – | – | –
CCOC(=O)C1=NOC(c2ccccc2)(c2ccccc2)C1 | – | inactive | inactive | inactive | inactive | inactive | inactive | inactive | inactive | inactive | inactive | inactive | inactive | inactive | – | – | – | – | – | –
CCOC(=O)CCC(=O)OCC | – | inactive | inactive | inactive | inactive | inactive | inactive | inactive | inactive | inactive | inactive | inactive | inactive | – | – | – | – | – | – | –
[Ca+2] | inactive | – | inactive | inactive | inactive | inactive | inactive | inactive | inactive | inactive | inactive | inactive | – | inactive | – | – | – | – | – | –
O=C1NC(=O)C2CC=CCC12 (configuration not stated) | – | inactive | inactive | inactive | inactive | inactive | inactive | inactive | inactive | inactive | inactive | inactive | inactive | inactive | – | – | – | – | – | –
CNCC(O)c1ccc(O)c(O)c1 (configuration not stated) | inactive | inactive | inactive | inactive | inactive | inactive | inactive | inactive | inactive | inactive | inactive | inactive | – | inactive | inactive | inactive | inactive | inactive | inactive | inactive
C[N+]12CCC(CC1)C(OC(=O)C(O)(c1ccccc1)c1ccccc1)C2 (configuration not stated) | inactive | inactive | inactive | inactive | inactive | inactive | inactive | inactive | inactive | inactive | inactive | inactive | – | inactive | – | – | – | – | – | –
